Key:
Test in all cases: log2 ratio of Biotin-Ahx-Ub-VS probe labelling (fragment/DMSO); higher = less target engagement (more negative = stronger competition), active = hit call of the paper (q ≤ 0.05, log2 ratio ≤ -1)
Details in all cases: compound concentration: 200 uM; treatment time: 3 h
USP34 = USP34 (UniProt Q70CQ2)
Method in brief: (§1)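 HEK293T lysate, 495 µg per sample in Tris/CHAPS/IGEPAL buffer with protease inhibitors, was treated in triplicate with fragment at 200 µM or vehicle for 3 h and then with Biotin-Ahx-Ub-VS at 0.5 µM final for 1 h. Labelled DUBs were NeutrAvidin-enriched, digested with LysC and trypsin, and run by diaPASEF LC-MS/MS. Spectronaut label-free quantities were global-median-normalised, and values are average log2 fragment/vehicle ratios by unpaired t-test on proteins with ≥2 unique peptides.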

USP36 = target: T1, USP36 (UniProt Q9P275)
T1 sequence (whole entry): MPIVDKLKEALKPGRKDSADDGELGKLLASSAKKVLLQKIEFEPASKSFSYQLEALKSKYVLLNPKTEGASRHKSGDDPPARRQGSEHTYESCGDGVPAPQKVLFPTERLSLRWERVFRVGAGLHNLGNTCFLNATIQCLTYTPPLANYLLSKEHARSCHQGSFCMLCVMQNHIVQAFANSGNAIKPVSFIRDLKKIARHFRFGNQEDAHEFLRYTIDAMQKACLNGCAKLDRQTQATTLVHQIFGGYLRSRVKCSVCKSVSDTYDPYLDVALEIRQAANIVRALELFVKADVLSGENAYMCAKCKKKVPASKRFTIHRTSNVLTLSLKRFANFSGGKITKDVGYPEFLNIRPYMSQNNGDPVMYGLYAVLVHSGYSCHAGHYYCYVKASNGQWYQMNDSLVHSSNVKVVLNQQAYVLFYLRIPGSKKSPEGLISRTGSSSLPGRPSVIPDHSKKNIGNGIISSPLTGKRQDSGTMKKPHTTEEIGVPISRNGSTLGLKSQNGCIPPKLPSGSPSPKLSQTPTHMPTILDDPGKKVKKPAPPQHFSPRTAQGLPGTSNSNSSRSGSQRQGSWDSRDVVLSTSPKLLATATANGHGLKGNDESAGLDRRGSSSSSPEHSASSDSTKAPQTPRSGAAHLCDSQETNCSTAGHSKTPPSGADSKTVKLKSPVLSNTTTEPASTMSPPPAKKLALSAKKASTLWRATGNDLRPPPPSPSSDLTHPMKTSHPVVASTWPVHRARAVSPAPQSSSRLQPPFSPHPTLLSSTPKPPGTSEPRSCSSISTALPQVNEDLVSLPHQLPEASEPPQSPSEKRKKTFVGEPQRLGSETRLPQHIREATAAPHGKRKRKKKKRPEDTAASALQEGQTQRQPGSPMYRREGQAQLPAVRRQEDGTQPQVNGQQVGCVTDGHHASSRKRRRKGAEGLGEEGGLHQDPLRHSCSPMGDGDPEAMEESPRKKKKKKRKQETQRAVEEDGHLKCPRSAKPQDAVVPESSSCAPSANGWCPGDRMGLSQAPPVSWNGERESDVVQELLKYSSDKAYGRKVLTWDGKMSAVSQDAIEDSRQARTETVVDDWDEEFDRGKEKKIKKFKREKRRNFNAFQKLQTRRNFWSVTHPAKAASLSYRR
Method in brief: as §1

USP38 = target: T2, USP38 (UniProt Q8NB14)
T2 sequence (whole entry): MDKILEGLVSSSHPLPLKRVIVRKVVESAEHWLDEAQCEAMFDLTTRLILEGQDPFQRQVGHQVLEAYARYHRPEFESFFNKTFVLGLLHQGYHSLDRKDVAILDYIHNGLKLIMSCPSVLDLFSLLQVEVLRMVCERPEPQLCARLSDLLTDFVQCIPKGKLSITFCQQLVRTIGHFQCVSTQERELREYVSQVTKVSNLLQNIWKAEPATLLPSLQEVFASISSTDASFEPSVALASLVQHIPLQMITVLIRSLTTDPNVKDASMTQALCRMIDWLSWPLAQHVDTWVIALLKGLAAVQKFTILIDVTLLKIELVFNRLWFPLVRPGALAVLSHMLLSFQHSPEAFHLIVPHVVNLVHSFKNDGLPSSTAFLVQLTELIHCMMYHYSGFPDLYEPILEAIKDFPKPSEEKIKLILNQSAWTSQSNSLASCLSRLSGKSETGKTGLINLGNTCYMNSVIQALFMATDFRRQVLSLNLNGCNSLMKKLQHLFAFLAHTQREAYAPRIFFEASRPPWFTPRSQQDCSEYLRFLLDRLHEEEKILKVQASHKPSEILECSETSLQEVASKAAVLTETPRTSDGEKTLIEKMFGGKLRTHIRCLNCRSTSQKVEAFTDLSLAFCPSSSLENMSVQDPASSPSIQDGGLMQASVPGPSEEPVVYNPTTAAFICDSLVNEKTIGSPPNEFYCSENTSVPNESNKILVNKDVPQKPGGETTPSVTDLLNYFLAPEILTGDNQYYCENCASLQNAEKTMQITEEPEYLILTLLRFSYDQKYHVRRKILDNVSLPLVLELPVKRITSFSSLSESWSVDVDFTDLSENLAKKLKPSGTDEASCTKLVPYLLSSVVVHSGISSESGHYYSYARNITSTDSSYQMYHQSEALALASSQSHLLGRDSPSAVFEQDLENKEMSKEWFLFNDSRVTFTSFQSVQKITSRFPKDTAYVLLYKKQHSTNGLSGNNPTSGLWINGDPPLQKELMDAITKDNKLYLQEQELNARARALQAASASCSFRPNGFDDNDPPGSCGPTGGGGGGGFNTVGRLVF
Method in brief: as §1

USP39 = target: T3, USP39 (UniProt Q53GS9)
T3 sequence (whole entry): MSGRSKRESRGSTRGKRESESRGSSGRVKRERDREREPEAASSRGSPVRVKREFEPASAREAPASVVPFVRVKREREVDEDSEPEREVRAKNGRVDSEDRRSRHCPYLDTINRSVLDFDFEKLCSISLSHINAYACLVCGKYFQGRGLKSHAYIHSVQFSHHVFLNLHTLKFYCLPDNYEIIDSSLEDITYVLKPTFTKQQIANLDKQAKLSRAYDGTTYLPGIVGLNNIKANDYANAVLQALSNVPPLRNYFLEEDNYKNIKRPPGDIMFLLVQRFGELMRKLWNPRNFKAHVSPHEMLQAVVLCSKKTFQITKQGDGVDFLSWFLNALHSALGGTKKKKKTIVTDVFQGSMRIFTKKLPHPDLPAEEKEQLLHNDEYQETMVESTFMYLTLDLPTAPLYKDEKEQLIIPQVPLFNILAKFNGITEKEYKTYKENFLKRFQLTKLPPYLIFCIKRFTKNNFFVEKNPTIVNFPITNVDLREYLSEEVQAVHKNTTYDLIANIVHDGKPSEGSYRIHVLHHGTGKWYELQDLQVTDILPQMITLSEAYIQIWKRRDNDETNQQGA
Method in brief: as §1

USP4 = target: T4, USP4 (UniProt Q13107)
T4 sequence (whole entry): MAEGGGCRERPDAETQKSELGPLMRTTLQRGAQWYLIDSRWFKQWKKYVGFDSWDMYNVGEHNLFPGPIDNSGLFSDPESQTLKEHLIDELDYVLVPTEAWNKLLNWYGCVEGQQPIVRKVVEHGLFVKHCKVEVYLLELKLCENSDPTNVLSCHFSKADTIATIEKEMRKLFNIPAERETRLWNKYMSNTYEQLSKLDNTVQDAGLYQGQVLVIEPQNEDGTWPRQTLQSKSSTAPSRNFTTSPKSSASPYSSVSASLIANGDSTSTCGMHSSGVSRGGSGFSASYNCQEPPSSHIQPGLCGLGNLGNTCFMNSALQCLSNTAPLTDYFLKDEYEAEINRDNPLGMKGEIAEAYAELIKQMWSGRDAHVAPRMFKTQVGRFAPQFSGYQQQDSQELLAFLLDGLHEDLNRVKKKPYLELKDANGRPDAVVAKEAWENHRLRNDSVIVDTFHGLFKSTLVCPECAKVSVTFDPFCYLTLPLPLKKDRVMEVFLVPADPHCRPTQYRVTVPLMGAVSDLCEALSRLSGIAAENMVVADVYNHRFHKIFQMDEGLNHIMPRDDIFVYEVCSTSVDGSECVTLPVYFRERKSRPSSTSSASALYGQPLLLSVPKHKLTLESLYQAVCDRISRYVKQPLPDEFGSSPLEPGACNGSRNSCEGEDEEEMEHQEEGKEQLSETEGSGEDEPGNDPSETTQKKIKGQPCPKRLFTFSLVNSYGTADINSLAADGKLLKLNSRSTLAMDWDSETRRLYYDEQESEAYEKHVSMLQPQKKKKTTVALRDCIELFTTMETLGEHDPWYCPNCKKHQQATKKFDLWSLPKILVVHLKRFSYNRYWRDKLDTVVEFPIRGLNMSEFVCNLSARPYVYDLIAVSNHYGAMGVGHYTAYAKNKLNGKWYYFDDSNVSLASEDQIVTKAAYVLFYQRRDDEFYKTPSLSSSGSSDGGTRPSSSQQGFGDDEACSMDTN
Method in brief: as §1

Measured: log2 ratio of Biotin-Ahx-Ub-VS probe labelling

Chain of USP34 (Q70CQ2 whole entry, the tested form may be a part): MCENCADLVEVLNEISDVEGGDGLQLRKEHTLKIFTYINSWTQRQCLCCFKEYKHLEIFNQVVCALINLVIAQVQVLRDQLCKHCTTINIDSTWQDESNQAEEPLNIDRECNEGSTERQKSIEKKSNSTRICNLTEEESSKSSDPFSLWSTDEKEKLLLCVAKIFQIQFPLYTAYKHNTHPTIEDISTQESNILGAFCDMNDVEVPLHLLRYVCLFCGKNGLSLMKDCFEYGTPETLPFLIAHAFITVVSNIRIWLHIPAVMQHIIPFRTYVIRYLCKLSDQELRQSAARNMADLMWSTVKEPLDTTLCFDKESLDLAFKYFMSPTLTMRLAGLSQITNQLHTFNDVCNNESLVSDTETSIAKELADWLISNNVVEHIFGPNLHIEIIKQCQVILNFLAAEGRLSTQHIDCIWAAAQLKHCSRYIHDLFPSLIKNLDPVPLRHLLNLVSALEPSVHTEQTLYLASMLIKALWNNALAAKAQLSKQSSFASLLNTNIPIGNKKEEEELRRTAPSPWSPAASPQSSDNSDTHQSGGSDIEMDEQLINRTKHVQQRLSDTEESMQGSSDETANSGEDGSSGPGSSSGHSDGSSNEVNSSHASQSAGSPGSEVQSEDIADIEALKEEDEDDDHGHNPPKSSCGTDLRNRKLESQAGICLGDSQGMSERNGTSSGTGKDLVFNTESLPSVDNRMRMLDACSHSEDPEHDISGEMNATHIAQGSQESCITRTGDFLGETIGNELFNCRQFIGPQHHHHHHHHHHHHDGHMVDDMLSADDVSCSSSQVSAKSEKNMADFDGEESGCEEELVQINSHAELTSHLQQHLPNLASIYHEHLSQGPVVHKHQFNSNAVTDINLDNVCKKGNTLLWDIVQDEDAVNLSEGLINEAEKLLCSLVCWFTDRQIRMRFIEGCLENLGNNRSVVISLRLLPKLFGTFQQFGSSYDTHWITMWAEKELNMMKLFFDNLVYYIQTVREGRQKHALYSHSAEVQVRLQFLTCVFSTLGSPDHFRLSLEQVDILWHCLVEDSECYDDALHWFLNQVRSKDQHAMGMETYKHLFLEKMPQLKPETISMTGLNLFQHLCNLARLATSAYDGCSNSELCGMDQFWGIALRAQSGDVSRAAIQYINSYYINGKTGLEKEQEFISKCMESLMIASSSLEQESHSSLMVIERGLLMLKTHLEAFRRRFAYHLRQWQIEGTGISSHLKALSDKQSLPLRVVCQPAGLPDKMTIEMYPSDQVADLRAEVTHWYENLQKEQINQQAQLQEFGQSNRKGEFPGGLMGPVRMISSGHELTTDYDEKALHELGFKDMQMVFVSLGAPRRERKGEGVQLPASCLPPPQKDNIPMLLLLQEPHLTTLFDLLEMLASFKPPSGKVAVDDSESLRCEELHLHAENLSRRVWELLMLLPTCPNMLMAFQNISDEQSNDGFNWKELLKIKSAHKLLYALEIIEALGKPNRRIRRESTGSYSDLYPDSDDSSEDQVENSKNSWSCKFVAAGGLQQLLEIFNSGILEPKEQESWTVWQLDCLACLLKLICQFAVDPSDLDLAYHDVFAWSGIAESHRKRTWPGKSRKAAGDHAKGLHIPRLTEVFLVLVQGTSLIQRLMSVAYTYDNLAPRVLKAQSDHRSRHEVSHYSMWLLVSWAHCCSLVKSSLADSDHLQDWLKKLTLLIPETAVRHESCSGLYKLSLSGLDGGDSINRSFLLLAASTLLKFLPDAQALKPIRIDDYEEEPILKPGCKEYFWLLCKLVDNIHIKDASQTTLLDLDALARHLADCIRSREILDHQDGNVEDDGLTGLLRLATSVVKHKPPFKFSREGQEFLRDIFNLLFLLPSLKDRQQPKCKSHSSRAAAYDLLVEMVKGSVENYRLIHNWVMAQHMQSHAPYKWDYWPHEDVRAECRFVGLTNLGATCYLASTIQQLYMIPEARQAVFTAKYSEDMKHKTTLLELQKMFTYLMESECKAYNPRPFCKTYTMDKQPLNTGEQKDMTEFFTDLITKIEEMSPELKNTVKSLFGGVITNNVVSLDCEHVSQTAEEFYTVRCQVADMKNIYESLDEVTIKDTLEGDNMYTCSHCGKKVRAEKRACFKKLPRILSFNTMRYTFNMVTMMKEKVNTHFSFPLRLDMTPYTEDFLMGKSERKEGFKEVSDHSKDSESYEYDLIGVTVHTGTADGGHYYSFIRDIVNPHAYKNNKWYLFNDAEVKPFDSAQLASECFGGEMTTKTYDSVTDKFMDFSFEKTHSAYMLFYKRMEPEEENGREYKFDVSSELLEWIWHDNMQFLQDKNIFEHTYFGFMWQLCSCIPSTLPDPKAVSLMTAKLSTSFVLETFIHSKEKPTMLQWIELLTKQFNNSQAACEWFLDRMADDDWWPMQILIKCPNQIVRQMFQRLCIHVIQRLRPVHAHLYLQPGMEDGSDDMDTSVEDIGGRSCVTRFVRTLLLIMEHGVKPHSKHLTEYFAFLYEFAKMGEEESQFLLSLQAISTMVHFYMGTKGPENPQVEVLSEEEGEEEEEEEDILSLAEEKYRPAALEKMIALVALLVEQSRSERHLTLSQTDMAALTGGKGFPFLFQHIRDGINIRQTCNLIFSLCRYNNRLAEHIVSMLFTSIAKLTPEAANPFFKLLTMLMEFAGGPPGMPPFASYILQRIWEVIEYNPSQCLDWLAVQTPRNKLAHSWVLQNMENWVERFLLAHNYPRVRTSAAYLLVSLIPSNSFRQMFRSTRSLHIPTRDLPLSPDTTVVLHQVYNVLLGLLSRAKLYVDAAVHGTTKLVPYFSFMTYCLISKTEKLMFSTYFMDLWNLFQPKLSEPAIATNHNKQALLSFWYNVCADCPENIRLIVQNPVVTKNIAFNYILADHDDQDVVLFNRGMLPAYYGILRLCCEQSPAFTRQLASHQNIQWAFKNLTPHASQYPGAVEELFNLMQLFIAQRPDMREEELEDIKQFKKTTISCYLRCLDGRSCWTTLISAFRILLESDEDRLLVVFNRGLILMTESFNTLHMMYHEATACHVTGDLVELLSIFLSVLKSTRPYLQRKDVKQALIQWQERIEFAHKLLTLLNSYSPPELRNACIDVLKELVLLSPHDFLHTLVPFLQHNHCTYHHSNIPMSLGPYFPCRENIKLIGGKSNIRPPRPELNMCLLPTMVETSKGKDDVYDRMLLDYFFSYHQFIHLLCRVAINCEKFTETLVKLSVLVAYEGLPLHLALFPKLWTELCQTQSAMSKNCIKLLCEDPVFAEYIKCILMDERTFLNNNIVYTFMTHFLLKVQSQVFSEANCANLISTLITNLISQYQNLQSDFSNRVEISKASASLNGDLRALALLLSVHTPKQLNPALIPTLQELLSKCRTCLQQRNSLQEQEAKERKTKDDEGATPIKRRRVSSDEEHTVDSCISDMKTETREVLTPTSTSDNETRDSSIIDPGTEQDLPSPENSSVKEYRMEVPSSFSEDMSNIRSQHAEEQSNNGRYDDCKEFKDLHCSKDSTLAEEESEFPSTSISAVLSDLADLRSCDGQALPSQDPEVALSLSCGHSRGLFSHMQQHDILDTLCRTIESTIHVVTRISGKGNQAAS

O=C(CCl)N1CCc2nc[nH]c2C1c1ccc(Cl)cc1 (stereo not given)
inactive: USP34 -0.355 | USP36 -0.00322 | USP38 -0.0469 | USP39 0.0317 | USP4 -0.375

Reference: the supplement of paper PMC11732987, “Enantioselective OTUD7B fragment discovery through chemoproteomics screening and high-throughput optimisation” (Communications Chemistry, 2025)
